Experimental data from ChEMBL document CHEMBL1961873, “Compounds: GSK PKIS; Assays: Nanosyn kinase panel” (2012).

Key:
[1] = system: Tyrosine-protein kinase ABL1 (Homo sapiens), P00519 [T315I]; details: at 1 µM
[2] = system: Tyrosine-protein kinase ABL1 (Homo sapiens), P00519 [Y253F]; details: at 0.1 µM
[3] = system: Tyrosine-protein kinase ABL1 (Homo sapiens), P00519 [Y253F]; details: at 1 µM
[4] = target: Tyrosine-protein kinase ABL1 (Homo sapiens) (UniProt P00519); details: at 0.1 µM
[5] = target: Tyrosine-protein kinase ABL1 (Homo sapiens) (UniProt P00519); details: at 1 µM
[6] = target: ALK tyrosine kinase receptor (Homo sapiens) (UniProt Q9UM73); details: at 0.1 µM
ALK tyrosine kinase receptor (Homo sapiens), sequence (Q9UM73 19-1620 limits assumed): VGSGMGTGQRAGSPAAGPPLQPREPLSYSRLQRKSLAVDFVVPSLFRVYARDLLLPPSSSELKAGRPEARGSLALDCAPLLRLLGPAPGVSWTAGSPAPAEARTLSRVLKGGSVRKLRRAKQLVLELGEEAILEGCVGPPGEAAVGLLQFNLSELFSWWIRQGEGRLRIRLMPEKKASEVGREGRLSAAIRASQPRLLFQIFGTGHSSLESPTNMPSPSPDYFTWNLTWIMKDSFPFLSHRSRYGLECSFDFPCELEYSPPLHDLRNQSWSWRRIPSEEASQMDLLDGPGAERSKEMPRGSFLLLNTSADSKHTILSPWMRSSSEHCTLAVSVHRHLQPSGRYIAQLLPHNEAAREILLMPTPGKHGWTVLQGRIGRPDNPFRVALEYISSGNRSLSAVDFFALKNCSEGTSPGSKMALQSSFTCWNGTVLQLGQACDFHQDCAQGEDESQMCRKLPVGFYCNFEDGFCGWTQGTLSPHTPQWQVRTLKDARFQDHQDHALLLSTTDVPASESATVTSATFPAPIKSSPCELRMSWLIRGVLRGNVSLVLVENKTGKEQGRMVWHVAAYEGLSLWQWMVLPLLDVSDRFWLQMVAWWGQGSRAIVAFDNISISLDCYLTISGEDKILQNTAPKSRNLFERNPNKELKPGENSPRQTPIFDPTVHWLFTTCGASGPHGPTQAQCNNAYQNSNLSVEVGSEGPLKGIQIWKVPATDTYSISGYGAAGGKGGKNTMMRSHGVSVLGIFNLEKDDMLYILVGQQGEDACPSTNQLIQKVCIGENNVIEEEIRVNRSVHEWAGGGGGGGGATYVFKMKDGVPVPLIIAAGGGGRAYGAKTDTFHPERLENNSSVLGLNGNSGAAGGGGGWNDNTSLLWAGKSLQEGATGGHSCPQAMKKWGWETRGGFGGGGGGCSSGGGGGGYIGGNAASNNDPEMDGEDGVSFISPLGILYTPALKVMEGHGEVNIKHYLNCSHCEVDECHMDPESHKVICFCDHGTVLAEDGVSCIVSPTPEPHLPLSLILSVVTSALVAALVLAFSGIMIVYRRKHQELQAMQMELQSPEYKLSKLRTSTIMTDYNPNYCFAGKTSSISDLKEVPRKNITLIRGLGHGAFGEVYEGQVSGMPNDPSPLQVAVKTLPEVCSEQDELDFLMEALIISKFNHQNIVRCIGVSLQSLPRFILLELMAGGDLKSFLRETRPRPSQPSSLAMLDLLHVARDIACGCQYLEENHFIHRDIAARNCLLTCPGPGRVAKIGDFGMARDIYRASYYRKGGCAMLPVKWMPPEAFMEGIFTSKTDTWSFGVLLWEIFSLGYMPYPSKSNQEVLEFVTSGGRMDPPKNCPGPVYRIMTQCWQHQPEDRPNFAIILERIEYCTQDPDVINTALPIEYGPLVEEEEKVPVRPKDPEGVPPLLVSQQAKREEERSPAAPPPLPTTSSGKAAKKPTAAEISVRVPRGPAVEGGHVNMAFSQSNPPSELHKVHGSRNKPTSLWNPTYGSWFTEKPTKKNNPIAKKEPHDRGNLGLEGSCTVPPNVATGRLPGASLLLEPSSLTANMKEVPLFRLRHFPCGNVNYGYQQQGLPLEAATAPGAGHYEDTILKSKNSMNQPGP

[7] = target: ALK tyrosine kinase receptor (Homo sapiens) (UniProt Q9UM73); details: at 1 µM
[8] = target: Tyrosine-protein kinase ABL2 (Homo sapiens) (UniProt P42684); details: at 0.1 µM
Tyrosine-protein kinase ABL2 (Homo sapiens), sequence (P42684 whole entry): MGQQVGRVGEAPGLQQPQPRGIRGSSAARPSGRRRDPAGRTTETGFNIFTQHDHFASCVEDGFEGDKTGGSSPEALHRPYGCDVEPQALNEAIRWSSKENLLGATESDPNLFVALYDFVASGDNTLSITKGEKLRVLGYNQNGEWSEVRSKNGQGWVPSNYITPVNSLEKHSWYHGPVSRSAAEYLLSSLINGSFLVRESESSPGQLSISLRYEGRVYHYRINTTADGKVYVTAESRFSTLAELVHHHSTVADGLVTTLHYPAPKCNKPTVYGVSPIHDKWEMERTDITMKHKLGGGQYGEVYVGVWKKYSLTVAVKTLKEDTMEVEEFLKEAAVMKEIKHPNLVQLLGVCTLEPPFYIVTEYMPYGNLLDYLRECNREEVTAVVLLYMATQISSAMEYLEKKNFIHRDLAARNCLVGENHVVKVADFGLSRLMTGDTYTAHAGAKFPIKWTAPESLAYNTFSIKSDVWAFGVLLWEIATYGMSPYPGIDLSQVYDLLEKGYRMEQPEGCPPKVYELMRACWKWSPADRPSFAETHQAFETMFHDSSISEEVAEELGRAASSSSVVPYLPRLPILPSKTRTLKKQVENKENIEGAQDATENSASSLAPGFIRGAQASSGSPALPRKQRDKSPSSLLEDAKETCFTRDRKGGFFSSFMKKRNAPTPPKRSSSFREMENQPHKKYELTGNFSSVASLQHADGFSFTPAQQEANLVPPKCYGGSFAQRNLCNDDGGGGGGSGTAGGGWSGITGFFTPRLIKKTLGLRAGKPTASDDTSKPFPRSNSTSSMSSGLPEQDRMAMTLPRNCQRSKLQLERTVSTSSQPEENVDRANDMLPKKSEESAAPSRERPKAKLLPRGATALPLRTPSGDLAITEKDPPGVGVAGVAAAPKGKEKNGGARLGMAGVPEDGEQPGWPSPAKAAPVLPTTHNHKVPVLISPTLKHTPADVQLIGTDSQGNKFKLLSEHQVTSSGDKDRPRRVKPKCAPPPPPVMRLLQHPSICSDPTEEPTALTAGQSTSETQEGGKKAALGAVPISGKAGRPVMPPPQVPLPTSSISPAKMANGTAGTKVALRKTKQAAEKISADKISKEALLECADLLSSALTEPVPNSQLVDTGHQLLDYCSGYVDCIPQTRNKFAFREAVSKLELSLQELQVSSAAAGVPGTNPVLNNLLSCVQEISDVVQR

[9] = target: Tyrosine-protein kinase ABL2 (Homo sapiens) (UniProt P42684); details: at 1 µM
[10] = target: Tyrosine-protein kinase receptor UFO (Homo sapiens) (UniProt P30530); details: at 0.1 µM
[11] = target: Tyrosine-protein kinase receptor UFO (Homo sapiens) (UniProt P30530); details: at 1 µM
[12] = target: Tyrosine-protein kinase Blk (Homo sapiens) (UniProt P51451); details: at 0.1 µM
Tyrosine-protein kinase Blk (Homo sapiens), sequence (P51451 2-505 limits assumed): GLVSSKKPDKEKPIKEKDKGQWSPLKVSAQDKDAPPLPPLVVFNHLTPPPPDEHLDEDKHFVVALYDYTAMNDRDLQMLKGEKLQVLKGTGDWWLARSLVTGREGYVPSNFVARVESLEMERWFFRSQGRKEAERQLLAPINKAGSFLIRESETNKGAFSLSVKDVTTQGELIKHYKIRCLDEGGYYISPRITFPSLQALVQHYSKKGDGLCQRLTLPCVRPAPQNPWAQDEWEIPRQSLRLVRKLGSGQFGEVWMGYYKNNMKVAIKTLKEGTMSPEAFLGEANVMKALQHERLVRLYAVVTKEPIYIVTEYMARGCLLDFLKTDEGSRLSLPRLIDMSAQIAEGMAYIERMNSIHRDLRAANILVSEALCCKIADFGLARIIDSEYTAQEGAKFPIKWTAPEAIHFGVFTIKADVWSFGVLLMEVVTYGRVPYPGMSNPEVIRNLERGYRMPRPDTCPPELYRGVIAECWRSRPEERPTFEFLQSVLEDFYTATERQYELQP

[13] = target: Tyrosine-protein kinase Blk (Homo sapiens) (UniProt P51451); details: at 1 µM
[14] = target: T1, Cytoplasmic tyrosine-protein kinase BMX (Homo sapiens) (UniProt P51813); details: at 0.1 µM
T1 sequence (whole entry): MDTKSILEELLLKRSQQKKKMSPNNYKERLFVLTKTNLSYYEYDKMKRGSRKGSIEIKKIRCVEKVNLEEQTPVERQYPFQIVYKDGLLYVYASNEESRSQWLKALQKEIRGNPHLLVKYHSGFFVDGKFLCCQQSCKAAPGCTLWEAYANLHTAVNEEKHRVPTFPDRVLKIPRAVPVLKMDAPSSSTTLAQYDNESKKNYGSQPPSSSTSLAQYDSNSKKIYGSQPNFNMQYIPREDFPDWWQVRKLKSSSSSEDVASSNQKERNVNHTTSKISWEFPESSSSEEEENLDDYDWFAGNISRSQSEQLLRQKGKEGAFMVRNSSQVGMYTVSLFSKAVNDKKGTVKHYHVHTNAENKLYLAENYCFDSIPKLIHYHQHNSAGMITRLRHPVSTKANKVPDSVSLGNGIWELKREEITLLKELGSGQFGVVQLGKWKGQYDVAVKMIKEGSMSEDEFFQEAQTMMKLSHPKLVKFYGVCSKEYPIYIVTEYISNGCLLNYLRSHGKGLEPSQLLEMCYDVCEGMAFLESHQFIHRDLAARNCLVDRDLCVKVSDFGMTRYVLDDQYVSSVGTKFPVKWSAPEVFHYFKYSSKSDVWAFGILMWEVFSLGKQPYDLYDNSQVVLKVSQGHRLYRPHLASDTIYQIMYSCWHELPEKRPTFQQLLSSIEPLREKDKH

[15] = target: T1, Cytoplasmic tyrosine-protein kinase BMX (Homo sapiens); details: at 1 µM
[16] = target: Protein-tyrosine kinase 6 (Homo sapiens) (UniProt Q13882); details: at 0.1 µM
Protein-tyrosine kinase 6 (Homo sapiens), sequence (Q13882 whole entry, looked up): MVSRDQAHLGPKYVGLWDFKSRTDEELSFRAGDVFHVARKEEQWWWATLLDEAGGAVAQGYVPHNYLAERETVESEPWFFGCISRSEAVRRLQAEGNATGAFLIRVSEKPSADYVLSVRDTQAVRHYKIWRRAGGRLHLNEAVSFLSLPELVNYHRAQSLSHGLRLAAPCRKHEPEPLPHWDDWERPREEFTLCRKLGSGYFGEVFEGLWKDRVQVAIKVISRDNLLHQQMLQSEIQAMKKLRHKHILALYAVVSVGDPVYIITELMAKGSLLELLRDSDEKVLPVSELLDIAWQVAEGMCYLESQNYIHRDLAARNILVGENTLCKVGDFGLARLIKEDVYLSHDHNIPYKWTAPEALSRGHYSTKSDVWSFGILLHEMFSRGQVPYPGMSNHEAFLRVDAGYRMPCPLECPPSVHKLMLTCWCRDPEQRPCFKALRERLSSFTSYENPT

[17] = target: Protein-tyrosine kinase 6 (Homo sapiens) (UniProt Q13882); details: at 1 µM
[18] = target: Tyrosine-protein kinase BTK (Homo sapiens) (UniProt Q06187); details: at 0.1 µM
Tyrosine-protein kinase BTK (Homo sapiens), sequence (Q06187 whole entry): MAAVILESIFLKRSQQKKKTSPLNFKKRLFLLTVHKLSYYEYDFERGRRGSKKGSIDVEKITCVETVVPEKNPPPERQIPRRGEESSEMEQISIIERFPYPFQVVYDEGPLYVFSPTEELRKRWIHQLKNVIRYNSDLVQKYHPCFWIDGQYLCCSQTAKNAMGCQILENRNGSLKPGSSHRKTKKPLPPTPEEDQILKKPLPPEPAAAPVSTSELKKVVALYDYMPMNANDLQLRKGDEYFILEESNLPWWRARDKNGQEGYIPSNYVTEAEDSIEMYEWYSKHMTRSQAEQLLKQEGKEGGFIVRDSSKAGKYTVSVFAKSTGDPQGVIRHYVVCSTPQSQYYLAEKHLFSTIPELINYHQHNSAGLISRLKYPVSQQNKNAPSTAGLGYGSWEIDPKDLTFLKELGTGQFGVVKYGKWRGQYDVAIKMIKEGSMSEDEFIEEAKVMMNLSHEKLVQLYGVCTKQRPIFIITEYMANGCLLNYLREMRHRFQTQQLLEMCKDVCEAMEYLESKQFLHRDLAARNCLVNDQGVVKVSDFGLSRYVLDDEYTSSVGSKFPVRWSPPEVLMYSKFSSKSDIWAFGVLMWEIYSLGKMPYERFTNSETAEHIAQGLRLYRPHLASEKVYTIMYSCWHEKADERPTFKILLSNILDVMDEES

[19] = target: Tyrosine-protein kinase BTK (Homo sapiens) (UniProt Q06187); details: at 1 µM
[20] = target: Tyrosine-protein kinase CSK (Homo sapiens) (UniProt P41240); details: at 0.1 µM;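 also: value given is the averaged percent inhibition of CSK kinase activity, from the GSK PKIS kinase inhibitor set screening panel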
Tyrosine-protein kinase CSK (Homo sapiens), sequence (P41240 2-450 limits assumed): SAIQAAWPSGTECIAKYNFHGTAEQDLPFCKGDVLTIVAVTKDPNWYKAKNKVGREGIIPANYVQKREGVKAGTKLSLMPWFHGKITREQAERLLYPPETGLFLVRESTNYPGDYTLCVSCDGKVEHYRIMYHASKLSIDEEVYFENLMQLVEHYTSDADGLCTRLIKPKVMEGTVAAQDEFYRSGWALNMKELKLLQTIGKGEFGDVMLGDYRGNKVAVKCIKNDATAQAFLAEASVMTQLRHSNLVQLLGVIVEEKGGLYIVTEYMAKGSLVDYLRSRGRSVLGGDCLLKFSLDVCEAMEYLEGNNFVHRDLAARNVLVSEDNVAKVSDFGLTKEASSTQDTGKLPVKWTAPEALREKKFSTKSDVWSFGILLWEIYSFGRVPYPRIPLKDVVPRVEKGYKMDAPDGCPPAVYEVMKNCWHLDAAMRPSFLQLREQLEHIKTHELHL

Row | SMILES | inhibition [1] | inhibition [2] | inhibition [3] | inhibition [4] | inhibition [5] | inhibition [6] | inhibition [7] | inhibition [8] | inhibition [9] | inhibition [10] | inhibition [11] | inhibition [12] | inhibition [13] | inhibition [14] | inhibition [15] | inhibition [16] | inhibition [17] | inhibition [18] | inhibition [19] | inhibition [20]
1 | CCc1nccc2c1nc(-c1nonc1N)n2CC | -0.14% | 2.18% | 2.26% | 1.88% | 7.3% | 0.99% | 0.3% | 2.12% | 9.26% | -0.45% | 2.17% | 0.44% | 1.64% | -1.94% | 2.51% | -3.14% | -0.37% | -0.56% | 0.41% | 1.3%
2 | Fc1ccc(-c2ncn(CCCN3CCOCC3)c2-c2ccncc2)cc1 | -0.98% | -0.87% | 0.03% | 1.14% | 0.89% | 1.45% | -0.45% | 1.71% | 5.07% | -0.1% | 1.84% | -0.04% | 1.04% | 1.9% | -0.36% | -4.64% | -0.48% | -0.91% | 2.71% | -2.06%
3 | NS(=O)(=O)c1ccc(Nc2cc(-c3ccc(O)c(F)c3)n[nH]2)cc1 | 22.8% | 2.85% | 35.6% | 0.38% | 34.8% | -2.35% | 8.38% | 0.56% | 16.9% | 1.86% | 1.05% | -1.01% | 12.1% | -5.24% | -1.41% | -4.55% | -9.05% | -1.3% | -0.82% | -8.87%
4 | O=C(Nc1n[nH]c2nc(-c3ccco3)ccc12)C1CC1 | 12.8% | 4.47% | 7.45% | 3.94% | 14% | 1.35% | 2.65% | 4.39% | 6.13% | 2.04% | 5.23% | 0.69% | 5.1% | -0.85% | 1.83% | 2.56% | 1.59% | 0.36% | 0.7% | 0.84%
5 | c1ccc(Oc2ccc(Nc3ncc(-c4ccccc4)o3)cc2)cc1 | 1.01% | 1.56% | 3.65% | 2.29% | 7.18% | 0.41% | 2.22% | 1.49% | 1.49% | -1.17% | -0.31% | 1.93% | 2.96% | -4.27% | 1.54% | -5.64% | -0.31% | -0.86% | 0.56% | 4.92%
6 | CCN(CC)Cc1ccc(Nc2nccc(-c3cnn4ncccc34)n2)cc1 | 47.4% | 8.38% | 39.5% | 6.1% | 29.5% | 2.57% | 24.4% | 1.47% | 22.2% | -3.64% | 16.3% | -0.3% | 1.7% | 2.63% | 10.8% | 3.93% | 15.7% | -3.74% | -0.83% | 1.79%
7 | COc1cc2ncn(-c3cc(OCCc4ccccc4)c(C(N)=O)s3)c2cc1OC | 8.39% | 3.32% | 9.56% | 2.3% | 13.7% | 1.95% | 5.89% | 2.26% | 8.26% | -5.54% | -2.35% | 1.59% | 6.17% | -0.54% | 3.43% | -0.83% | 4.33% | 1.12% | 0.02% | 2.97%
8 | COc1ccc(-c2ccc3c(NC(=O)C4CC4)n[nH]c3n2)cc1 | 21.2% | 2.3% | 9.63% | 2.39% | 19.3% | 1.28% | 1.76% | 2.81% | 8.05% | -1.95% | -2.35% | 1.52% | 2.8% | 3.4% | 2.59% | 0.93% | 2.88% | 0.22% | -0.23% | 0.42%
